For assay [1], the system named is XIP peptide (Xip251-270) binding. The assay is described as follows: XIP fragment 251-270 binding compounds – biochemical, small-molecule microarray, fluorescence 635/667 nm, 0.1 µg/mL protein, primary screen (AID 1182). The conditions noted are these: fluorescent protein binding, 635 nm, higher = more signal, called active from +8 up or from −8 down.
Assay [2] deals with XIP peptide (Xip251-270). The assay is described as follows: compounds binding XIP fragment 251-270 – biochemical, small-molecule microarray, fluorescence 635/667 nm, 0.5 µg/mL protein, primary screen (AID 1183). The conditions noted are these: fluorescence 635 nm, higher = more signal.
Assay [3] is described as follows: blood-stage malaria parasite viability loss – strain 3D7, DAPI fluorescence, 100 nL, primary screen (AID 1184).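 Also: parasites grown inside human red blood cells in medium with human serum.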 The conditions noted are these: P. falciparum 3D7 growth, 3 d, higher = more signal.
The target of assay [4] is Homeobox protein Hox-A13 (Mus musculus) (UniProt Q62424). Put plainly: disruptors of Hoxa13 oligonucleotide interaction – biochemical, fluorescence polarization, labeled oligonucleotide, primary screen (AID 1185). The note with it: Hoxa13:DNA binding, 15 min, higher = more signal, called active from +8 up or from −8 down. In general terms: In fluorescence polarisation assays a small probe gives low polarisation when free and higher when bound to something large.
Sequence of Homeobox protein Hox-A13 (Mus musculus) (Q62424 whole entry, looked up): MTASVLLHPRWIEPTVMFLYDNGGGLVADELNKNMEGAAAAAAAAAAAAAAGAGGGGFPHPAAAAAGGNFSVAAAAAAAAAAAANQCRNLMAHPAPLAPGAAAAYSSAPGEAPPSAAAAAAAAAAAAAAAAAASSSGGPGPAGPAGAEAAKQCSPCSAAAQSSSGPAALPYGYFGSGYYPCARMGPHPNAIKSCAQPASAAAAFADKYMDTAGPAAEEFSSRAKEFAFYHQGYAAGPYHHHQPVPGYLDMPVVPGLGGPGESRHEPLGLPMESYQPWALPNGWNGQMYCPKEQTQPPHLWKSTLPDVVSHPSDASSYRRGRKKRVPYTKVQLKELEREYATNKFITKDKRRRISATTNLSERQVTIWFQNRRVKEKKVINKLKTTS

The structures appear in SMILES notation. The source made the active and inactive calls.

Turning to `CCc1cc2c(nc1CC)CCN(CCC(C)=NOC[C@@H](C)[C@H](OCc1ccccc1)C(C)C)C2`, the composite z-score in assay [1] is -0.259 (inactive); in assay [2] it was -0.125. In addition, the z-score was 0.23 in assay [3] and -3.53 (inactive) in assay [4].

As to `CC(=O)OC[C@H]1O[C@@H](ON=C(C)CCC(=O)OC[C@H]2O[C@H](C#Cc3ccccc3)C=C[C@@H]2Oc2ccc(C)cc2)[C@H](OC(C)=O)[C@@H](OC(C)=O)[C@@H]1OC(C)=O`, the results for the composite z-score in assay [1] and in assay [2] were 0.0771 (inactive) and 0.625, respectively. The z-score in assay [3] was -0.713; in assay [4] it was -3.79 (inactive).

For `CCCNC(=O)OC[C@H]1O[C@H](CCON=C2C[C@@H](O)[C@@H](O)[C@@H]3[C@@H]4C(=O)N(CC)C(=O)[C@@H]4CC[C@@H]23)C=C[C@@H]1Oc1ccc(OC)cc1`, the composite z-score in assay [1] was -0.14 (inactive); in assay [2], 0.696. Also, the z-score was 0.497 in assay [3] and -7.64 (inactive) in assay [4].

Regarding `CCN1C(=O)[C@H]2[C@H]3[C@H](O)[C@H](O)CC(=NOC[C@@H](O)[C@H]4O[C@@H]5OC(C)(C)O[C@@H]5[C@H]4O)[C@@H]3CC[C@H]2C1=O`, the composite z-score in assay [1] was -0.0371 (inactive); in assay [2], 0.33. The z-score in assay [3] was 0.663; in assay [4], 0.303 (inactive).

These data come from PubChem BioAssay.
